# From PubChem BioAssay (NCATS)
# Values joined by “and” are separate entries in the source; they are usually repeats but may differ in a detail not shown here. Equal values may be shown once. Results filed as inconclusive are left out. Unmarked numbers belong to inactive results. The call rests on the fitted dose curve; in most records, active means well fitted activation curve with a large enough effect; inconclusive means small, poorly fitted or top-dose-only effect; inactive means no such curve, though single readings can be large or run the other way.
# Target: Cellular tumor antigen p53 (Homo sapiens) (UniProt P04637)
# Sequence (P04637 whole entry, looked up): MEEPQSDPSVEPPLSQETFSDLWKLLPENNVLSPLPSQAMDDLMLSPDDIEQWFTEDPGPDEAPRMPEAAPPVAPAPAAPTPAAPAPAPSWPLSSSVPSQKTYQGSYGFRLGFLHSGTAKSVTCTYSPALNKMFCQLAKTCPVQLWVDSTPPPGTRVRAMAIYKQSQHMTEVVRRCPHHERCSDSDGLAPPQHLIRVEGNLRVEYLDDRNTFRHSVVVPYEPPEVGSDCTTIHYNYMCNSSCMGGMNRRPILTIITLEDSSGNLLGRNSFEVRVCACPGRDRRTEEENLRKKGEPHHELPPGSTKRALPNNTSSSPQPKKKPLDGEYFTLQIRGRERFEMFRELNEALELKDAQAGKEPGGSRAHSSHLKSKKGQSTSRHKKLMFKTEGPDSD
# Assay: Primary qHTS for small molecule compounds that upregulate eGFP-tagged delta133p53alpha (in N-terminal) cells. (AID 2060322);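 further: cells pre-induced with doxycycline then dosed without doxycycline; series mostly up to about 56 µM; 0% = DMSO vehicle and 100% = reference activator; nearly all actives have a fitted effect of over 75% in size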
# Settings: NCI-H358 eGFP-delta133p53alpha fluorescence, 24 h; activation: stronger effect = higher value
# Method in brief: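 NCI-H358 cells pre-induced 24 h with 10 ng/ml doxycycline for eGFP-delta133p53alpha, plated dox-free and exposed 24 h at 37C to titrated compounds. Fixed, Hoechst-stained; gated GFP peak intensity by laser scanning cytometry, normalized to DMSO (0%) and 57.5 uM 5-azacytidine (100%).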
row,SMILES,activation
1,CC[C@@H]([C@H](C)O)n1ncn(-c2ccc(N3CCN(c4ccc(OCC5CO[C@@](Cn6cncn6)(c6ccc(F)cc6F)C5)cc4)CC3)cc2)c1=O (some centres not stated),7.66%
2,COc1cc(C(=O)NS(=O)(=O)c2ccccc2C)ccc1Cc1cn(C)c2ccc(NC(=O)OC3CCCC3)cc12,105%
3,Cn1cncc1[C@@](N)(c1ccc(Cl)cc1)c1ccc2c(c1)c(-c1cccc(Cl)c1)cc(=O)n2C,15.2%
4,COc1cc2ncn(-c3cc(OCc4ccccc4S(C)(=O)=O)c(C#N)s3)c2cc1OC,-10.5%
5,O=C1CN2Cc3c(ccc(Cl)c3Cl)N=C2N1,-11.4%
6,COC(=O)C1C2CC3c4[nH]c5cc(OC)ccc5c4CCN3CC2CC(OC(=O)c2cc(OC)c(OC)c(OC)c2)C1OC (configuration not stated),4.12%
7,O=C(O)[C@@H](c1ccc(OCc2ccc3ccccc3n2)cc1)C1CCCC1,-11.6%
8,CCc1ccc(CCOc2ccc(CC3SC(=O)NC3=O)cc2)nc1 (configuration not stated),7.53% and -1.15%
9,O=C1CSC(=O)N1C(CCc1ccncc1)COc1ccc(-c2cccc([N+](=O)[O-])c2)cc1 (configuration not stated),-7.57%
10,CCCCCCCc1ccc(CCc2cccc(O)c2C(=O)O)cc1,-21.9% and 7.82%
11,Cc1ccc(NC(=O)c2ccc(CN3CCN(C)CC3)cc2)cc1Nc1nc(-c2cccnc2)cs1,4.59%
12,CCc1c(O)cc(O)c(C(=O)c2ccc(OCCN3CCOCC3)c(OC)c2)c1CC(=O)N(CCOC)CCOC,38.5%
